{
  "source": "the supplement of paper PMC7156485",
  "note": "± gives the standard deviation of the averaged measurements.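 Wherever H1.0 immunofluorescence intensity relative to DMSO is given: TDF is a line of transformed human dermal fibroblasts of mesenchymal origin.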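 Wherever cell number relative to DMSO is given: TDF denotes transformed human dermal fibroblasts of mesenchymal origin.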",
  "data": [
    {"system": "TDF", "test": "cell number relative to DMSO (% of DMSO); higher = more cells (less growth inhibition / toxicity)", "settings": "concentration: 10 µM; 24 h", "procedure,_shortened": "(§1)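 Treatment: HCC1569 and TDF cells, 800 per well in 384-well plates with RPMI and 10% FBS, were given compounds at 10 µM for 24 h at 37 °C, in triplicate. Readout: after 3.7% formaldehyde fixation, cells were stained with a rabbit anti-H1.0 antibody, an AlexaFluor 647 secondary and DAPI. Reported values are H1.0 nuclear intensity or cell number as percent of the plate control, taken as the median of replicates, with positional smoothing for HCC1569.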", "values": [
      {"smiles": "CN1CCN(c2ccc3c(c2)NC(=C2C(=O)N=c4cccc(F)c4=C2N)N3)CC1", "cell number": 72.6},
      {"smiles": "NC(=O)C1=CN(C2OC(COP(=O)([O-])OP(=O)([O-])OCC3OC(n4cnc5c(N)ncnc54)C(OP(=O)([O-])[O-])C3O)C(O)C2O)C=CC1.[Na+].[Na+].[Na+].[Na+]", "note": "(stereo unspecified) [NADPH tetrasodium]", "cell number": 102},
      {"smiles": "CC(O)(P(=O)([O-])O)P(=O)([O-])O", "note": "[Etidronate]", "cell number": 106},
      {"smiles": "CCCCCC=CCC=CCC=CCCCCC(=O)O", "note": "[6(Z), 9(Z), 12(Z)-Octadecatrienoic Acid]", "cell number": 93.2},
      {"smiles": "C=CC(N)CCC(=O)O", "note": "(racemic)", "cell number": 99},
      {"smiles": "CCCCCCCCCCCCCCCCn1cc[n+](Cc2ccccc2)c1C.[I-]", "note": "[eEF-2 Kinase Inhibitor, NH125]", "cell number": 38.9},
      {"smiles": "O=C(C=Cc1ccc(O)c(O)c1)OCCc1ccccc1", "cell number": "85.77 ± 0.57"},
      {"smiles": "O=C1OC(=CBr)CCC1c1cccc2ccccc12", "note": "(stereo unspecified) [Bromoenol lactone]", "cell number": 100},
      {"smiles": "O=C(CCCCCCc1ccccc1)c1ncc(-c2ccccn2)o1", "note": "[7-phenyl-1-[5-(2-pyridinyl)-1,3-oxazol-2-yl]-1-heptanone]", "cell number": 104},
      {"smiles": "N#Cc1c(NC(=O)c2cccc3ccccc23)sc2c1CCCC2", "note": "[JNK Inhibitor IX]", "cell number": 9.56},
      {"smiles": "CCCCCC=CCC=CCC=CCC=CCCCC(=O)OC(CO)CO", "note": "[2-Arachidonoylglycerol]", "cell number": 107},
      {"smiles": "CCCCCCCCCCCCCCCCOCC(CO)OC", "note": "(stereo unspecified) [1-Hexadecyl-2-O-methyl-glycerol]", "cell number": 109},
      {"smiles": "COC1=CC(C)C2CC3OC(=O)CC4C(C)=C(OC)C(=O)C(C2(C)C1=O)C34C", "note": "(stereo unspecified) [Quassin]", "cell number": 89.6},
      {"smiles": "CCCOc1ccc2nc(NC(=O)OC)[nH]c2c1", "note": "[Oxibendazole]", "cell number": 9.31},
      {"smiles": "CC(N=C(NC#N)Nc1ccncc1)C(C)(C)C", "note": "(stereo unspecified) [Pinacidil]", "cell number": "107 ± 6.8"},
      {"smiles": "Cl.Cl.Cl.NCCC1CCCC(CCN)N1", "note": "(stereo unspecified) [MDL 26,630 trihydrochloride]", "cell number": 105},
      {"smiles": "CSc1nc2ccc3nc(NC(=O)C(c4ccccc4)c4ccccc4)sc3c2s1", "cell number": 121},
      {"smiles": "COc1cc2ncnc(N3CCN(C(=O)Nc4ccc(Oc5ccccc5)cc4)CC3)c2cc1OC", "note": "[PDGF Receptor Tyrosine Kinase Inhibitor III]", "cell number": 62.2},
      {"smiles": "Cc1cc(C(C)(C)C)c(O)c(C)c1CC1=NCCN1.Cl", "note": "[Oxymetazoline hydrochloride]", "cell number": 107},
      {"smiles": "CN(Cc1cc(Br)cc(Br)c1N)C1CCCCC1", "note": "[Bromhexine]", "cell number": 110},
      {"smiles": "CCCCCCCCCCCCCCCCCCCCC(=O)O", "note": "[Heneicosanoic acid]", "cell number": 95.5}
    ]},
    {"system": "TDF", "test": "H1.0 immunofluorescence intensity relative to DMSO (% of DMSO); higher = stronger H1.0 induction, active = 120 or more", "settings": "concentration: 10 µM; 24 h", "procedure,_shortened": "as §1", "values": [
      {"smiles": "O=C(C=Cc1ccc(O)cc1)CC(=O)C=Cc1ccc(O)cc1", "note": "[Bis demethoxycurcumin]", "H1.0 immunofluorescence intensity": "96 (inactive)"},
      {"smiles": "CN1CCN(C2Cc3ccccc3Sc3ccc(Cl)cc32)CC1.O=C(O)C=CC(=O)O", "note": "(stereo unspecified)", "H1.0 immunofluorescence intensity": "105 (inactive)"},
      {"smiles": "CNc1cc(NS(=O)(=O)c2ccc(N)cc2)nc(NC)n1.Cl.Cl", "note": "[Ro 04-6790 dihydrochoride]", "H1.0 immunofluorescence intensity": "98.7 (inactive)"},
      {"smiles": "O=C(/C=C/c1cccnc1)NCCCCC1CCN(C(=O)c2ccccc2)CC1", "H1.0 immunofluorescence intensity": "98.9 (inactive)"},
      {"smiles": "C=CCn1c(=O)c2c(nc(-c3ccc(S(=O)(=O)O)cc3)n2C)n(C)c1=O", "note": "[1-Allyl-3,7-dimethyl-8-p-sulfophenylxanthine]", "H1.0 immunofluorescence intensity": "99.2 (inactive)"},
      {"smiles": "O=c1c(-c2ccc(O)cc2)coc2cc(OC3OC(CO)C(O)C(O)C3O)cc(O)c12", "note": "(stereo unspecified) [Genistin]", "H1.0 immunofluorescence intensity": "93 (inactive)"},
      {"smiles": "O=C(NCCCN1CCOCC1)c1cnn2c(-c3ccccc3)cc(-c3ccccc3)nc12", "H1.0 immunofluorescence intensity": "97.2 (inactive)"},
      {"smiles": "O=C([O-])C=CC(O)c1ccc(Cl)cc1.[Na+]", "note": "(stereo unspecified)", "H1.0 immunofluorescence intensity": "95.7 (inactive)"},
      {"smiles": "O=C(O)CN(CCN(CC(=O)O)CC(=O)O)CCN(CC(=O)O)CC(=O)O", "note": "[Diethylenetriaminepentaacetic acid]", "H1.0 immunofluorescence intensity": "95.1 (inactive)"},
      {"smiles": "Nc1nc2ccccc2c2ccccc12", "note": "[6-phenanthridinamine]", "H1.0 immunofluorescence intensity": "97.8 (inactive)"},
      {"smiles": "CC(O)CCCC(O)C=CC1C(O)CC(=O)C1CC=CCCCC(=O)O", "note": "[19(R)-Hydroxy-prostaglandin E2]", "H1.0 immunofluorescence intensity": "95.7 (inactive)"},
      {"smiles": "CCC(C)C1OC2(CCC1C)CC1CC(CC=C(C)C(OC3CC(OC)C(OC4CC(OC)C(O)C(C)O4)C(C)O3)C(C)C=CC=C3COC4C(O)C(C)=CC(C(=O)O1)C34O)O2", "note": "(stereo unspecified) [Ivermectin]", "H1.0 immunofluorescence intensity": "92.8 (inactive)"},
      {"smiles": "NC(N)=Nc1nc(CSCCC(N)=NS(N)(=O)=O)cs1", "note": "[Famotidine]", "H1.0 immunofluorescence intensity": "94.4 (inactive)"},
      {"smiles": "CC(OC1OCCN(Cc2nc(=O)[nH][nH]2)C1c1ccc(F)cc1)c1cc(C(F)(F)F)cc(C(F)(F)F)c1", "note": "(stereo unspecified) [Aprepitant]", "H1.0 immunofluorescence intensity": "99.3 (inactive)"},
      {"smiles": "Nc1ncnc2c1cnn2-c1ccccc1", "H1.0 immunofluorescence intensity": "91.4 (inactive)"},
      {"smiles": "O=S1(=O)CCN(CN2CCS(=O)(=O)NC2)CN1", "H1.0 immunofluorescence intensity": "88.2 (inactive)"},
      {"smiles": "CC(C)(C)c1ccc(S(=O)(=O)Nc2ccc(-n3ccnc3)cc2)cc1", "note": "[Stem-Cell Factor/c-Kit Inhibitor, ISCK03]", "H1.0 immunofluorescence intensity": "103 (inactive)"},
      {"smiles": "CN1CCN(C2=Nc3ccccc3Sc3ccc(Cl)cc32)CC1", "note": "[Clothiapine]", "H1.0 immunofluorescence intensity": "94 (inactive)"},
      {"smiles": "OCC1OC(OC2OC=CC3C(O)C4OC4(CO)C23)C(O)C(O)C1O", "note": "(stereo unspecified) [Catalpol]", "H1.0 immunofluorescence intensity": "96.6 (inactive)"},
      {"smiles": "CN1CCN(c2ccc3c(c2)NC(=C2C(=O)N=c4cccc(F)c4=C2N)N3)CC1", "H1.0 immunofluorescence intensity": "93.5 (inactive)"},
      {"smiles": "NC(=O)C1=CN(C2OC(COP(=O)([O-])OP(=O)([O-])OCC3OC(n4cnc5c(N)ncnc54)C(OP(=O)([O-])[O-])C3O)C(O)C2O)C=CC1.[Na+].[Na+].[Na+].[Na+]", "note": "(stereo unspecified) [NADPH tetrasodium]", "H1.0 immunofluorescence intensity": "96.9 (inactive)"},
      {"smiles": "CC(O)(P(=O)([O-])O)P(=O)([O-])O", "note": "[Etidronate]", "H1.0 immunofluorescence intensity": "102 (inactive)"},
      {"smiles": "CCCCCC=CCC=CCC=CCCCCC(=O)O", "note": "[6(Z), 9(Z), 12(Z)-Octadecatrienoic Acid]", "H1.0 immunofluorescence intensity": "91.1 (inactive)"},
      {"smiles": "C=CC(N)CCC(=O)O", "note": "(racemic)", "H1.0 immunofluorescence intensity": "97.3 (inactive)"},
      {"smiles": "CCCCCCCCCCCCCCCCn1cc[n+](Cc2ccccc2)c1C.[I-]", "note": "[eEF-2 Kinase Inhibitor, NH125]", "H1.0 immunofluorescence intensity": "152 (active)"},
      {"smiles": "O=C(C=Cc1ccc(O)c(O)c1)OCCc1ccccc1", "H1.0 immunofluorescence intensity": "93.1 (inactive)"},
      {"smiles": "O=C1OC(=CBr)CCC1c1cccc2ccccc12", "note": "(stereo unspecified) [Bromoenol lactone]", "H1.0 immunofluorescence intensity": "94.5 (inactive)"},
      {"smiles": "O=C(CCCCCCc1ccccc1)c1ncc(-c2ccccn2)o1", "note": "[7-phenyl-1-[5-(2-pyridinyl)-1,3-oxazol-2-yl]-1-heptanone]", "H1.0 immunofluorescence intensity": "98.3 (inactive)"},
      {"smiles": "N#Cc1c(NC(=O)c2cccc3ccccc23)sc2c1CCCC2", "note": "[JNK Inhibitor IX]", "H1.0 immunofluorescence intensity": "163 (active)"},
      {"smiles": "CCCCCC=CCC=CCC=CCC=CCCCC(=O)OC(CO)CO", "note": "[2-Arachidonoylglycerol]", "H1.0 immunofluorescence intensity": "97.3 (inactive)"},
      {"smiles": "CCCCCCCCCCCCCCCCOCC(CO)OC", "note": "(stereo unspecified) [1-Hexadecyl-2-O-methyl-glycerol]", "H1.0 immunofluorescence intensity": "95.3 (inactive)"},
      {"smiles": "COC1=CC(C)C2CC3OC(=O)CC4C(C)=C(OC)C(=O)C(C2(C)C1=O)C34C", "note": "(stereo unspecified) [Quassin]", "H1.0 immunofluorescence intensity": "96.8 (inactive)"},
      {"smiles": "CCCOc1ccc2nc(NC(=O)OC)[nH]c2c1", "note": "[Oxibendazole]", "H1.0 immunofluorescence intensity": "157 (active)"},
      {"smiles": "CC(N=C(NC#N)Nc1ccncc1)C(C)(C)C", "note": "(stereo unspecified) [Pinacidil]", "H1.0 immunofluorescence intensity": "89.4 (inactive)"},
      {"smiles": "Cl.Cl.Cl.NCCC1CCCC(CCN)N1", "note": "(stereo unspecified) [MDL 26,630 trihydrochloride]", "H1.0 immunofluorescence intensity": "93.7 (inactive)"},
      {"smiles": "CSc1nc2ccc3nc(NC(=O)C(c4ccccc4)c4ccccc4)sc3c2s1", "H1.0 immunofluorescence intensity": "99.4 (inactive)"},
      {"smiles": "COc1cc2ncnc(N3CCN(C(=O)Nc4ccc(Oc5ccccc5)cc4)CC3)c2cc1OC", "note": "[PDGF Receptor Tyrosine Kinase Inhibitor III]", "H1.0 immunofluorescence intensity": "102 (inactive)"},
      {"smiles": "Cc1cc(C(C)(C)C)c(O)c(C)c1CC1=NCCN1.Cl", "note": "[Oxymetazoline hydrochloride]", "H1.0 immunofluorescence intensity": "93.9 (inactive)"},
      {"smiles": "CN(Cc1cc(Br)cc(Br)c1N)C1CCCCC1", "note": "[Bromhexine]", "H1.0 immunofluorescence intensity": "88.6 (inactive)"},
      {"smiles": "CCCCCCCCCCCCCCCCCCCCC(=O)O", "note": "[Heneicosanoic acid]", "H1.0 immunofluorescence intensity": "98.5 (inactive)"}
    ]}
  ]
}
